This note sets out measurements from PubChem BioAssay AID743398 (Broad Institute, 2014).

SMILES strings stand for the structures. Screen size: about 300,000 compounds; about 3,600 (1.2%) were called active. The sample as a whole holds a higher share of actives than the screen did. Values without a mark were called inactive. Cut-off read from the data, not from the text of the source: active = activation above about 30% (passing the limit was not always enough); inconclusive = no clear call, values can overlap the other calls.

This experiment can be described thus: Wnt/beta-catenin pathway activators, primary screen, cell-based, plate reader, single point (AID 743398).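 Note: 0% = neutral control wells and 100% = positive control wells.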 Conditions: Wnt/beta-catenin reporter cell assay, activator, at 9.35 µM, hits give high values.
With `CC(Cc1ccccc1)NC=O` (stereo not given), the activation is -1.03%.

Consider `CC(Cc1ccccc1)NCCC(c1ccccc1)c1ccccc1` (stereo not given), for which the activation was 42% (active). In the case of `COc1cc(OC)cc(C(=O)NCCN2CCC3(CC2)C(=O)NCN3c2ccccc2)c1` it was 3.07%; in that of `Brc1ccc2c(c1)CNCc1cnnn1-2`, -2.63%. In the case of `CC(=O)NC(=O)NC(C)Cc1ccccc1` (stereo not given) it was -4.37%.
